In all, about 360,000 compounds went through this assay and about 2,300 (0.64%) were called active. The sample as a whole holds a higher share of actives than the screen did. Unmarked numbers belong to inactive results.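 How the source made its calls: active means compounds giving at least 50% protection of heart cells from peroxide-induced death in the single-dose screen, raw or plate-pattern-corrected value; inactive means the rest.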
test: cardioprotection against H2O2-induced cell death, primary screen, uHTS, H9c2 cells, ATPLite luminescence (AID 588492); conditions: H9c2 cardiomyocytes, H2O2 injury protection, 2 h, at 20 µM, stronger effect = higher value;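 further: 0% = DMSO wells with peroxide and 100% = DMSO wells without peroxide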

Row | SMILES | protection from H2O2 cell death
1 | Oc1cc2c(cc1O)CN(C(=S)NCCc1ccc(Cl)cc1)CCC2 | 74.4% (active)
2 | COc1ccc(CC(N)c2csc(NC(=O)Cc3ccccc3)n2)cc1 (stereo unspecified) | 10.4%
3 | O=C(COc1ccccc1O)NC1CCCC1 | -0.6%
4 | Cc1cccc(NC(=O)c2nc[nH]c2C(=O)NCC(=O)OCc2ccccc2)c1 | 86.4% (active)
5 | CN(C)S(=O)(=O)c1ccc(NC(=O)COC(=O)Cn2[nH]c(=O)c3ccccc3c2=O)cc1 | 72.5% (active)
6 | CCN(CC)CCn1c(/N=C/c2cc(Br)ccc2O)nc2ccccc21 | 32.2%
7 | O=C(OC1CCOC1=O)c1ccc(-c2nc3ccccc3s2)s1 (stereo unspecified) | -18.2%
8 | COc1ccccc1N(C)S(=O)(=O)c1ccc(Cl)c(C(=O)Nc2ccncc2)c1 | -8.6%
9 | COc1cc(CO)c(C2(CO)CCCC2)cc1OC | 2.5%
10 | CCOC(=O)c1cc(-c2nnc(-c3cc(OC)c(OC)c(OC)c3)o2)c(C)nc1C | 119% (active)
11 | COc1ccc(-c2cc(C(=O)N(C)CC(=O)Nc3ccccc3Cl)c3ccccc3n2)cc1OC | 49.1%
12 | CCOc1cc(N2CCOCC2)c(OCC)cc1NC(=O)COC(=O)[C@H](Cc1c[nH]c2ccccc12)NC(C)=O | 10.2%
13 | CCc1ccc2c(c1)cc(CN(C(=S)Nc1ccccc1Cl)C1CC1)c1nnnn12 | -3.2%
14 | Cc1occc1C(=O)N/N=C/c1ccc(-c2cccc([N+](=O)[O-])c2)o1 | 16.2%
15 | O=C(N/N=C/c1cc(Cl)cc([N+](=O)[O-])c1O)C(O)(c1ccccc1)c1ccccc1 | 56.6% (active)
16 | CCSc1nnc(SCC(=O)NNC(=O)c2ccccc2F)s1 | -2.9%
17 | Cc1nc(N2CCOCC2)c2c(C)c(C(=O)Nc3ccc(C(F)(F)F)cc3)sc2n1 | -3.8%
18 | COc1ccc(S(=O)(=O)/N=C2\C=C(NS(=O)(=O)c3ccccc3)C(=O)c3ccccc32)cc1 | -11.4%
19 | CC(=O)c1cccc(-c2cnc3c(NC=O)cc(-c4cccc(C(=O)N(C)C)c4)cn23)c1 | 73.1% (active)

Row | SMILES | protection from H2O2 cell death
20 | CCOc1ccc(OCC)c(NC(=O)CSc2nnc(Cn3cnc4ccccc43)n2C)c1 | -3.2%
21 | CC(C)c1c(C(=O)N/N=C/c2ccccc2C(=O)O)nnn1-c1nonc1N | 5.1%
22 | CCOC(=O)Nc1ccc(S(=O)(=O)N(C)C(C)C)cc1 | 3.1%
23 | N#Cc1ccsc1NC(=O)CN1CCN(S(=O)(=O)c2cc(Cl)ccc2Cl)CC1 | 8.3%
24 | O=C(CN1C(=O)NC2(CCCCCCC2)C1=O)NCc1ccc(F)cc1 | -8.5%
25 | Cn1c2c(c(=O)n(C)c1=O)C(c1ccc(O)cc1)Nc1ccccc1O2 (stereo unspecified) | 2.1%
26 | CCOC(=O)c1ccc(N/C(=N/S(=O)(=O)c2ccccc2)c2ccccc2)cc1 | 1.3%
27 | CCCc1nc2ccccc2c(C(=O)OCc2nnc(-c3cc(OC)c(OC)c(OC)c3)o2)c1CC | 64.8% (active)
28 | CCN(CC)C(=O)Cn1cc(S(=O)(=O)CC(=O)NCc2ccc3c(c2)OCO3)c2ccccc21 | 2.8%
29 | CCOn1c(=O)c(=O)n(O)c2ccccc21 | 3.3%
30 | CO/N=C(/CS(=O)(=O)c1ccc(Br)cc1)c1ccc(OC)cc1 | -11.9%
31 | CCc1nc2ccc(C(=O)NC3CCN(Cc4ccccc4)CC3)cn2c1N(C)CCN1CCOCC1 | 7%
32 | CCN1CCN(C(c2cccnc2)c2cc(Cl)c3cccnc3c2O)CC1 (stereo unspecified) | 64% (active)
33 | C[C@H](NC(=O)c1nc[nH]c1C(=O)NCC(=O)OC(C)(C)C)C(=O)OCc1ccccc1 | 41.9%
34 | CC(C(=O)Nc1ccc(S(=O)(=O)N2CCCC2)cc1)N(C)Cc1ccc(F)cc1 (stereo unspecified) | 0.3%
35 | OCC1(Cc2ccccc2C(F)(F)F)CCN(Cc2cccc3cnccc23)CC1 | -2.8%
36 | CC(C)[C@@H]1COC(c2cccc(C3=N[C@H](C(C)C)CO3)c2)=N1 | -14.6%
37 | COc1ccc(C(=O)CSc2nnc(NC(=O)C3CC(=O)N(c4cccc(OC)c4)C3)s2)cc1 (stereo unspecified) | -1.6%
38 | CCOc1ccc(NC(=O)[C@H](C)NC(=O)C2CC(=O)N(c3ccc(OC)cc3)C2)cc1 (stereo partly specified) | -1.8%

Row | SMILES | protection from H2O2 cell death
39 | COc1ccc(N2CCN(Cc3ccc(Br)s3)CC2)cc1 | -6.8%
40 | Cc1ccc(S(=O)(=O)NCCC(=O)NNC(=O)C2COc3ccccc3O2)cc1 (stereo unspecified) | -3.1%
41 | CC(C)c1nnc(NC(=O)CCC(=O)N2CCN(c3cccc(Cl)c3)CC2)s1 | -2.1%
42 | Cc1ccccc1NC(=O)CSC1=NCCN1 | -2%
43 | CCOc1ncccc1C(=O)N(CC)CC(=O)Nc1ccc(NC(C)=O)cc1 | -4.3%
44 | COc1ccc(-n2cc(-c3ccccc3)c3c(=S)nc[nH]c32)cc1 | 72.3% (active)
45 | [2H]C(CCOS(N)(=O)=O)c1ccccc1 (stereo unspecified) | 3%
46 | Cc1c(Cl)c([N+](=O)[O-])nn1CCCC(=O)NC(C)c1ccccc1 (stereo unspecified) | 5.3%
47 | Cc1ccc(CNS(=O)(=O)c2ccc3c(c2)N(C)CCO3)cc1 | -9.1%
48 | CCOc1cc2c(Cl)ncnc2c(OCC)c1OCC | 0.8%
49 | CC(C)(C)OC(=O)C[C@H]1C/C=C\C[C@@H](CC(=O)N[C@H](CO)Cc2ccccc2)C(=O)NC[C@@H](c2ccccc2)OC1=O | 10.5%
50 | CC(=O)NC(c1cccc(F)c1)c1nc(-c2cccc(F)c2)cs1 (stereo unspecified) | -2.7%
51 | CCOC(=O)c1nc(Nc2ccc(C(=O)OC)cc2)c2ccccc2n1 | 50.6% (active)
52 | NC(=O)c1cc(-c2cccnc2)nc2ccc(Br)cc12 | 0.3%
53 | COCCNc1nc(-c2ccccc2)nc2c1oc1ccccc12 | 1.8%
54 | COc1ccccc1Nc1ncnc2c1oc1ccccc12 | 7.1%
55 | Cc1[nH]n(-c2cccc(Cl)c2)c(=O)c1/C=N/n1c(C)nc2ccccc2c1=O | 50.4% (active)
56 | COc1ccccc1OCC(=O)Nc1ccccc1C(=O)NC1CC1 | 4.6%

From PubChem BioAssay AID588492 (Sanford-Burnham Center for Chemical Genomics, 2011)
